system: PRKG2
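Note: kd values determined as follow-up on hits from a single-replicate KINOMEscan panel screen.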

SMILES | Kd [nM]
COc1ccc(Nc2nccc(N3CCC(NC(=O)C(C)c4ccc(Cl)cc4)C3)n2)cc1 (stereo not shown) [GSK1379735] | > 10000
CNc1cc(-c2ccc3c(N)n[nH]c3c2)nc(N)n1 [GSK2224810] | 39
Cc1c(Cn2c(C)c(C)n3c(=O)cc(N4CCOCC4)nc23)cccc1C(F)(F)F [GSK2328680] | > 10000
CNC(=O)c1ccc(C)c(-n2c(C)cc(OCc3ccc(F)cc3F)c(Br)c2=O)c1 | > 10000
CC[C@@H]1CO[C@H](C(=O)Nc2ccccc2)CN1c1cc(-c2ccc3c(N)n[nH]c3c2)nc(NC)n1 [GSK2376236] | 400
Cn1cncc1-c1cc2c(Nc3ccc(OCc4ccccc4)cc3)ncnc2cn1 [GW281179] | 3300
NS(=O)(=O)c1cccc(N/C=C2\C(=O)Nc3ccc(S(=O)(=O)Cc4c(Cl)cccc4Cl)cc32)c1 [GSK398099] | > 10000
Cn1cncc1C(=O)NC1CCN(c2ccnc(Nc3ccc(F)cc3)n2)C1 (stereo not shown) [GSK1379717] | > 10000
Cn1cnc2c(N)ncnc21 [SKF-97623] | > 10000

system: RIOK1

SMILES | Kd [nM]
CNc1cc(-c2ccc3c(N)n[nH]c3c2)nc(N)n1 [GSK2224810] | 1100
O=C(Nc1n[nH]c2cc(-c3ccsc3)ccc12)C1CC1 [SB-732932] | 180
CC(C)c1cc(-c2ccc3c(N)n[nH]c3c2)nc(N)n1 [GSK2250882] | 580
Nc1cccc(-c2ccc3c(N)n[nH]c3c2)n1 [GSK2192730] | 390
